{"source": "PubChem BioAssay AID652106", "about": "(National Center for Advancing Translational Sciences (NCATS), 2013)", "note": "Screen size: about 370,000 compounds; about 500 (0.14%) were called active. A call without a number means that no potency is given here. Another 2% or so got no clear call; they are omitted. Calls follow the shape of the dose curve; as a rule, active = well fitted activation curve with a large enough effect; inconclusive = small, poorly fitted or top-dose-only effect; inactive = no such curve, though single readings can be large or run the other way. For the sample, actives were picked, then their nearest neighbours and some compounds at random. Potency is read from the fitted curve at half-maximal effect.", "data": [{"test": "qHTS of alpha-syn Inhibitors; also: nearly all actives have a fitted effect of over 65% in size", "settings": "Yeast expressing alpha-synuclein, BacTiter-Glo, 24 h; Potency: growth rescue; series mostly up to 46.1 µM", "excerpt": "The goal of this project is to identify new chemical probes capable of reversing the toxicity associated with the Parkinson disease-related protein, alpha-synuclein. Compounds will be selected on their ability to restore growth in yeast cells expressing toxic levels of alpha-synuclein. These compounds will provide a complementary approach to deciphering the tangled mechanisms of toxicity and protection that we have uncovered through genome-wide genetic screens and are beginning to uncover in a large-scale proteomics analysis with mass spectroscopy. To this end, a miniaturized assay was developed to be screened against the Molecular Libraries Small Molecule Repository (MLSMR) to discover alpha-synuclein inhibitors. Please note that in the set-up this yeast-based assay compounds that inhibit as alpha-syn, have a read-out as activators. NIH Chemical Genomics Center [NCGC] NIH Molecular Libraries Probe Centers Network [MLPCN] MLPCN Grant: NS060957 Assay Submitter (PI): Susan Lindquist, Whitehead Institute/MIT\nDispense 2.5 microL yeast galactose medium per 1536-well plate, pin compound, dispense 2.5 microL alpha-synuclein expressing yeast in galactose medium at OD600=0.02 (pregrown in raffinose medium to mid-log phase) per well, incubate for 24 hr at 30 deg C, and cell growth will be measured using 5 microL of Bactiter/Glo reagent to entire plate and read using Luminescence Protocol in ViewLux.", "values": [{"molecule": "O=C(NCC1=C(c2ccc3ccccc3c2)C[C@@H]2CC[C@H]1N2Cc1ccco1)c1cccs1", "Potency": "3.55 µM (active)"}, {"molecule": "CC(=O)c1c(O)c(C)c(O)c(Cc2c(O)c3c(c(C(=O)/C=C/c4ccccc4)c2O)OC(C)(C)C=C3)c1O", "Potency": "inactive"}, {"molecule": "N#Cc1c(Cl)c(Cl)c(Cl)c(C#N)c1Cl", "Potency": "inactive"}, {"molecule": "Cc1ncoc1C(=O)NCC1=C(c2cccc3ccccc23)C[C@@H]2CC[C@H]1N2Cc1ccco1", "Potency": "inactive"}, {"molecule": "O=C(O)/C=C/c1ccc2c(c1)OCO2", "Potency": "inactive"}, {"molecule": "C[C@@H]1C[C@@H]2O[C@H]2/C=C\\C=C\\C(=O)Cc2c(Cl)c(O)cc(O)c2C(=O)O1", "Potency": "7.94 µM (active)"}, {"molecule": "c1ccc(Cc2nn3c(Cn4cnc5ccccc54)nnc3s2)cc1", "Potency": "inactive"}, {"molecule": "COc1ccc(NC(=O)Nc2cccc3cccnc23)cc1", "Potency": "inactive"}, {"molecule": "CC(=O)NCC1=C(c2ccc3ccccc3c2)C[C@@H]2CC[C@H]1N2Cc1ccco1", "Potency": "inactive"}]}]}
